Compounds without any hit were thinned out: in the full panel of roughly 83,000, 20% have a hit.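 In brief: 96-well plates, 48 h treatment, single concentration, percent growth endpoint.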 Unmarked numbers belong to inactive results. Active and inactive are the calls of the source.
Each compound was assayed on NCI-H322M lung (assay: NCI-60 one-dose screen, 48 h (100 = growth as untreated, 0 = no growth, -100 = all killed)). Conditions: 10 µM unless noted.
Experimental: Growth inhibition of the NCI-H322M human Non-Small Cell Lung tumor cell line is measured as a screen for anti-cancer activity. Cells are grown in 96 well plates and exposed to the test compound for 48 hours. Compounds are tested at a single concentration, which is 10^-5 M for most compounds. The reported endpoint is percent growth (GI% or GIPRCNT), where numbers from 0 - 100% represent growth inhibition, and numbers from -100% - 0 represent cell death. For example, a value of 40 represents 60% growth inhibition. A value of 0 means no net growth occurred over the course of the experiment. A value of -40 indicates 40% of cells at the beginning of the experiment died by the end of the experiment. A value of -100 means all cells are dead at the end of the experiment.
NCI-60 Human Tumor Cell Lines Screen was performed using the standard one-dose NCI protocol, which is described in more detail at https://dtp.cancer.gov/discovery_development/nci-60/default.htm.
Compounds with GIPRCNT values below 10 were considered active. Activity score was based on GIPRCNT using the following formula: […]
Score is 0 for GIPRCNT values of 100 or above, 50 for GIPRCNT values of 0, and 100 for GIPRCNT values of -100.

Row | Compound | growth
1 | N#Cc1nc(-c2ccc(F)cc2)oc1S(=O)(=O)N1CCOCC1 | 102%
2 | NNc1nc(-c2cccnc2)nc2c1sc(=S)n2-c1ccccc1 | 101%
3 | C=CCSc1nnc(NC(=O)CCl)s1 | 101%
4 | CCCNc1nc2ccccc2c2c1S(=O)(=O)c1ccc(Cl)cc1C2=O | 32.7%
5 | O=c1c2ccccc2n2cnc3ccc(Cl)c1c32 | 90.2%
6 | O=C(Nc1ccc(Oc2cccc(Cl)c2)c(Cl)c1)c1cccnc1 | 47.1%
7 | CCCCNC(=O)Oc1ccc(/C(=C(/C)Cc2ccc(OC)cc2)c2ccc(OCCN3CCCC3)cc2)cc1 | 81.6%
8 | O=C(NCCNc1nccc(Nc2ccc(S(=O)(=O)Nc3ccccn3)cc2)n1)c1cccc([N+](=O)[O-])c1 | 106%
9 | CCOC(=O)c1ccc2c(c1)nc(-c1ccccc1)n2C1CCCCC1 | 83.1%
10 | Cc1ccc(-c2nc(N3CCCNCC3)c3oc(-c4ccccc4)nc3n2)cc1 | -70.4% (active)
11 | O=C(Nc1ccc(OS(=O)(=O)c2ccc(F)cc2)cc1)C1CCCCCC1 | 106%
12 | COc1ccc(CNc2c3ccccc3nc3ccccc23)cc1 | 47.1%
13 | N#CC1=C(N)Oc2c(sc3c(Br)cccc23)C1c1ccc(Cl)cc1 (stereo not given) | 36.1%
14 | Cn1ccnc1C(=O)/C=C/c1ccc(C(=O)Nc2ccccc2O)cc1 | 45.3%
15 | CSc1nc2ccccc2cc1/C=C1/C=C(c2ccccc2)NC1=O | 93%
16 | C=C(C)[C@@H]1CC[C@]2(C(=O)N3CCOCC3)CC[C@]3(C)[C@H](CC[C@@H]4[C@@]5(C)C/C(=C/c6ccncc6)C(=O)C(C)(C)[C@@H]5CC[C@]43C)[C@@H]12 | 86.8%
17 | Oc1c(Br)cc(Br)c2ccc(Cn3cc(-c4ccccc4C(F)(F)F)nn3)nc12 | 104%
18 | CC1=NC2=Nn3c(c4cnn(-c5ccccc5)c4n/c3=N\N)NN2C(c2ccccc2)=C1 | 87.6%
19 | COC(=O)/C=C1/SC(=Nc2cccc(OC)c2)N(CCc2c[nH]c3ccc(O)cc23)C1=O | 95.2%
20 | CCCCCCCCCCC(CN(CC)CC)C(O)c1ccccc1 (stereo not given) | 80.3%

Row | Compound | growth
21 | COc1ccc(C(=O)N2c3ccccc3Sc3ccccc32)c(OC)c1 | 62.2%
22 | O=C1c2ccc3c4c5ccc(c24)C(=O)N1CCCOCCCCOCCCNCc1ccc(cc1)CNCCCOCCCCOCCCN(C3=O)C5=O | 0.552% (active)
23 | C=CCOC(=O)Nc1cccn([C@H](Cc2ccccc2)C(=O)NCCC(C)C)c1=O | 103%
24 | CCO/C=N/C1=C(C#N)C(c2ccc(Cl)cc2)c2sc3c(F)cccc3c2O1 (stereo not given) | 92.3%
25 | Cc1ccccc1/C=C/C(=O)c1cccc(OCCCOc2cccc(C(=O)/C=C/c3ccccc3C)c2)c1 | 106% [3 µM]
26 | Nc1cc(C(=O)NC[C@H]2CN(c3ccc(N4CCC(C(=O)O)CC4)cc3)C(=O)O2)ccc1Cl | 107%
27 | CCC(C)(C)C(=O)O[C@H]1C[C@@H](C)C=C2C=C[C@H](C)[C@H](CC[C@@H]3CC(SCCN)CC(=O)O3)[C@H]21 (stereo not given in full) | 97.4%
28 | COC(=O)[C@]12CCC(C)(C)C[C@H]1[C@H]1/C(=N/OCCc3nn[nH]n3)C[C@@H]3[C@@]4(C)CC[C@H](OC(C)=O)C(C)(C)[C@@H]4CC[C@@]3(C)[C@]1(C)CC2 | 64.6%
29 | C/C(Cc1ccc(Cl)cc1)=C(\c1ccc(O)cc1)c1ccc(Cl)cc1 | 83.3%
30 | CCOC(=O)n1ccn(C)c1=S | 89.1%
31 | CS(=O)(=O)Nc1cncc(-c2ccc3ncnc(Nc4cncc(Cl)c4)c3c2)c1 | 71.7%
32 | Fc1ccc(CNc2c3ccccc3nc3ccccc23)c(F)c1 | 49.2%
33 | COc1cc2cc(NCc3cccc(Cl)c3)nc(C)c2cc1OC | 37.4%
34 | N#CC1=C(c2ccccc2)Nc2c(c(-c3ccc(Cl)cc3)nn2-c2ccccc2)C12C(=O)Nc1ccc(Cl)cc12 (stereo not given) | 91.3%
35 | Cc1cc(=O)n(C(=O)Nc2ccccc2Cl)c2cc(O)ccc12 | 88.7%
36 | O=C(N/N=C/c1c(Cl)cccc1Cl)c1cccnc1Nc1cccc(C(F)(F)F)c1 | 35%
37 | CCOC(=O)c1c(NC(=O)c2ccc(Cl)cc2)sc2c(CN(C)C)c(O)ccc12 | 61.3%
38 | O=C(/C=C/c1cccc(Cl)c1)c1ccc(Nc2nc(Nc3ccc(F)cc3)nc(Nc3ccc(Cl)cc3)n2)cc1 | 96.6%
39 | Clc1cccc(Nc2ncnc3ccc(-c4cnc5[nH]ccc5c4)cc23)c1 | 18.7%
40 | c1ccc(Cn2cc3c(c2)-c2oncc2CC3)cc1 | 60.4%

— PubChem BioAssay (NCI)
